# CYP2C9 inhib: human CYP2C9 inhibition; inhibition, % at 5 µM; P11712; AID 777; actives 20% (n = 96,000); CYP2C9 Supersomes, luciferin-H conversion, luminescence;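 active = blocking of liver enzyme CYP2C9 beyond about 50% at 5 µM, limit read from the data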
# Target sequence (P11712 whole entry, looked up): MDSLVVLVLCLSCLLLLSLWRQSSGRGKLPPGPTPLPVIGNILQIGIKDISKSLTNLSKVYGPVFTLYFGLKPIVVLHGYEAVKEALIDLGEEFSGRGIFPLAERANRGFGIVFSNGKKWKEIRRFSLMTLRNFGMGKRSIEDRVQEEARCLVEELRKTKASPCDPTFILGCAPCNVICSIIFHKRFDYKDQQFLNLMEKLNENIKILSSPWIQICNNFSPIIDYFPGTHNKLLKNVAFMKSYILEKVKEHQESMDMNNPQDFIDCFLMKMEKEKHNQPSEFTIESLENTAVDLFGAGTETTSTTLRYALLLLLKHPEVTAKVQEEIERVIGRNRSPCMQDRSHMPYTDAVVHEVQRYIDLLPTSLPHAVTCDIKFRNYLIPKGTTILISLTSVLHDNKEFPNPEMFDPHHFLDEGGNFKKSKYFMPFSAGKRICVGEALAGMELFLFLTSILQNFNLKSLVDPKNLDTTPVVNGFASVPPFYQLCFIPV
# Cav32 inh: blocks human Cav3.2 T-type calcium channel | O95180 | actives 4% (n = 100,000) | B-score at 10 µM | Cav3.2-expressing cells, Fluo-4 calcium fluorescence FDSS; stronger effect = lower value;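 active = single-dose well whose peak fluorescence ratio is a statistical outlier from its plate by either plate-standardised score or position-corrected B-score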
# CYP2C19 act: activators of human cytochrome P450 2C19 | 96,000 tested, under 10 active | recombinant CYP2C19, luciferin-H EGE luminescence; stronger effect = higher value; 0 = fully inhibited enzyme, 1 = untreated enzyme | P33261 | activation factor at 5 µM;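 active = activation factor of at least 2 at 5 µM in the primary screen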;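 also: 0 = wells with 2.5 mM tranylcypromine and 1 = vehicle-only wells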
# CYP2C9 act: CYP2C9 (human) activation; AID 1024; actives 1.4% (n = 96,000); recombinant CYP2C9, luciferin-H conversion, luminescence; stronger effect = higher value; factor 1 = untreated enzyme, 0 = blocked; activation factor at 5 µM; P11712;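 active = activation factor of 2 or more for CYP2C9 at a 5 µM dose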;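 also: 0 = sulfaphenazole-blocked wells and 1 = vehicle-only wells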
# CYP2C19 inhib: blocks human cytochrome P450 2C19; P33261; CYP2C19 Supersomes, luciferin-H EGE luminescence, 30 min; inhibition, % at 5 µM; actives 21% (n = 96,000); AID 778;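 active = CYP2C19 inhibition above a set limit at 5 µM in the primary screen, cut at about 50% in these data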;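 also: plate controls were negative control wells for no effect and 2.5 mM tranylcypromine positive control for full effect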
# An asterisk follows results filed as active; . = not tested or not shown. An excerpt weighted towards active compounds, which were near 27% of everything screened.
SMILES,CYP2C9 inhib,Cav32 inh,CYP2C19 act,CYP2C9 act,CYP2C19 inhib
CCCCNC(=O)CN1C(=O)NC2NC(=O)NC21 (configuration not stated),-11,0.91,1.1,1.1,-12
CC(=O)Nc1ccc(S(=O)(=O)Oc2ccc(/C=N/NC(=O)c3ccc(Cl)cc3)cc2)cc1,50,0.36,1,0.5,5
O=C(c1ccc(F)cc1)N1CCC(O)(c2cccnc2)CC1,22,0.94,0.3,0.8,69*
CC(C)N(C(=O)Nc1ccc2nccnc2c1)C(C)C,6,.,0.9,0.9,9
COc1ccc(N2C(=O)C3CCCN3C2c2ccccc2)cc1 (configuration not stated),6,-0.2,1,0.9,4
O=C(O)CSc1nc2ccccc2c(=O)[nH]1,-9,0.0084,1.1,1.1,-7
CCN(CC)Cc1cc(CC(C(N)=O)C(N)=O)ccc1OC,-1,-0.83,1,1,3
O=C(CN1C(=O)c2ccccc2S1(=O)=O)NCc1ccc2c(c1)OCO2,.,0.35,.,.,.
Cc1ccccc1N(CC(=O)NCC1CCCO1)C(=O)C1(C)CC(=O)N=C2C=CC=CN21 (configuration not stated),-4,-0.034,1.1,1,-8
CC(c1nnnn1C(C)(C)C)N(Cc1cccnc1)Cc1ccccc1Cl (configuration not stated),57*,-0.78,0,0.4,99*
CC12CN3CC(C)(CN(C1)C3c1cc(Br)ccc1O)C2=O (configuration not stated),4,-0.022,0.5,1,52*
CC(C)NC(=O)CN(Cc1ccccc1)S(=O)(=O)c1ccccc1,44,-2,0.6,0.6,40
COc1ccc2cnn(-c3ccccc3C)c(=O)c2c1OC,.,0.49,.,.,.
CCCC1CCc2c(sc(N)c2C(N)=O)C1 (configuration not stated),69*,0.07,0.3,0.3,68*
CCOC(=O)c1ccccc1NC1c2ccccc2C(=O)N1C1CCN(C(=O)OCC)CC1 (configuration not stated),37,-5.8*,0.8,0.6,22
CCOC(=O)C1CCCN(C(=O)C2CCN(S(=O)(=O)c3cccs3)CC2)C1 (configuration not stated),64*,-0.058,0.2,0.4,75*
O=c1[nH]c2ccccc2n1Cc1ccc(Cl)cc1,24,-3.2,0.3,0.8,73*
CC(=O)c1c(C(C)=O)c(C)n(-c2nc(-c3ccc(C)c(C)c3)c(C)s2)c1C,4,-3.1,1,1,-1
CCN(CCO)c1nc(SC)nc2c1sc1nc(-c3ccco3)c3c(c12)CCC3,25,1.1,0.8,0.8,22
COC(=O)CC(NC(=O)c1ccc(C)cc1)c1ccccc1 (configuration not stated),39,.,0.3,0.6,69*
CC(C(N)=O)N1C(=O)c2cccc3cccc1c23 (configuration not stated),-220,0.13,1,3.2*,-3
Cc1nc2ncnn2c(N2CCC(C(=O)NC3CCCC3)CC2)c1Cc1ccccc1,60*,0.76,0.3,0.4,66*
COc1ccc(C(=O)NCCn2cc(SCC(=O)NCc3ccco3)c3ccccc32)cc1,85*,-2.2,0,0.1,96*
CCOC(=O)C1(C)NC(c2ccc(OC)cc2OC)C2C(=O)N(c3cccc(OC)c3)C(=O)C21 (configuration not stated),83*,.,0.2,0.2,80*
CN(C)S(=O)(=O)N1CCN(c2ccccc2)CC1,50,.,0.1,0.5,86*
SMILES,CYP2C9 inhib,Cav32 inh,CYP2C19 act,CYP2C9 act,CYP2C19 inhib
COc1ccc(N=C2SC(CC(=O)Nc3ccccc3)C(=O)N2CC2CCCO2)cc1 (configuration not stated),73*,-2.9,0.5,0.3,47
Cc1cc(C)c(C(N)=O)c(NC(=O)Nc2ccccc2)n1,0,-0.54,1,1,-5
O=C(O)c1ccc(CN(c2ccccn2)S(=O)(=O)c2ccccc2)cc1,-5,-0.48,1,1,0
CCOc1cc(-c2nc(-c3ccc(OC)cc3)no2)cc(OCC)c1OCC,23,-0.027,1,0.8,5
N#Cc1cccc(-c2cn(S(=O)(=O)c3ccc(Cl)cc3)nc2N)c1,39,0.79,0.9,0.6,11
O=C(NC1CCc2ccccc21)C1CCN(S(=O)(=O)c2ccc(-n3cnnn3)cc2)CC1 (configuration not stated),-23,0.052,1.2,1.2,-18
C/C(Cl)=C/Cn1c(=O)c2c(nc(Br)n2Cc2ccccc2)n(C)c1=O,14,-1.2,0.9,0.9,11
CCN(CC)S(=O)(=O)c1ccc(S(=O)(=O)Nc2ccc(C(=O)N3CCCC3)cc2)cc1,99*,2,0.5,0,51*
Cn1ccnc1SCC(=O)Nc1cccc(C(F)(F)F)c1,-52,0.037,0.1,1.5,87*
Cc1cccc(OCc2nc3ccccc3c(=O)n2N)c1,39,-2,0.7,0.6,35
CNc1c([N+](=O)[O-])cnn1-c1ccc(C)cc1,20,-0.0005,0.8,0.8,16
CCCCN(CCCC)c1nc2ccccc2nc1C(C#N)C(=O)NCCCOC (configuration not stated),28,-8.1*,0.8,0.7,20
Cc1[nH]n(-c2ccccc2)c(=O)c1C(c1ccc(O)c([N+](=O)[O-])c1)c1c(C)[nH]n(-c2ccccc2)c1=O,.,-2.5,.,.,.
O=C(NCc1ccccc1Cl)C1CCCN(S(=O)(=O)c2cccc3nsnc23)C1 (configuration not stated),50*,0.56,0.2,0.5,77*
CCOC(=O)c1cnc(SCc2nc(N)nc(Nc3ccccc3OC)n2)nc1N,60*,.,0.8,0.4,21
CC1CN(C2CCCCC2)c2nc3c(c(=O)[nH]c(=O)n3C)n2C1 (configuration not stated),56*,2,0.9,0.4,7
CCOc1ccc(CC(=O)NCc2cn3c(C)csc3n2)cc1,-20,1.1,0.9,1.2,8
Nc1c(NCCC2=CCCCC2)c(=O)[nH]c(=O)n1Cc1ccccc1,17,.,1,0.8,4
COc1ccc(C(=O)Nn2c(SCC(=O)NC3CCCCC3)nc3ccccc3c2=O)cc1,31,-1.5,0.9,0.7,14
CCOC(=O)c1[nH]c(C)c(C(=O)N2CCN(c3ccc(F)cc3)CC2)c1C,77*,0.069,0.2,0.2,79*
COC(=O)Nc1nnc(-c2ccccc2Cl)s1,-20,0.85,0.8,1.2,20
COCCCNC(=O)C(C#N)c1nc2ccccc2nc1N1CCCC1 (configuration not stated),.,-5.6*,.,.,.
CCOC(=O)C1CCN(c2c([N+](=O)[O-])c(C(Cl)Cl)nn2-c2ccccc2)CC1,12,-0.7,0.8,0.9,18
COc1ccc(C(=O)/C=C(\N)C(F)(F)F)c(O)c1,16,0.28,0.4,0.8,60*
CCN(CC)C(=O)C1CCN(S(=O)(=O)c2ccc(C3CNC(=O)C3)cc2)CC1 (configuration not stated),18,1.1,1,0.8,3
O=C(O)[C@H]1CCCC[C@H]1C(=O)NCCc1ccccc1,4,-0.27,1,1,-1
Clc1ccc(-n2nnc(-c3ncc[nH]3)n2)cc1Cl,.,0.54,.,.,.
